KCNQ2 block – KCNQ2 (rat) channel inhibition; O88943; CHO-K1 KCNQ2, FluxOR thallium flux, 20 min; hits give low values; B-score at 10 µM; 1.1% of 310,000 active; AID 2156;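 active = fluorescence ratio B-score at most minus 3 library SDs, with starting brightness B-score within 2 library SDs, cut at about -5.5 in these data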
KCNQ2 enhance – potentiators of rat KCNQ2 potassium channel | CHO-K1 KCNQ2, FluxOR thallium flux fluorescence; hits give high values | O88943 | AID 2239 | B-score at 10 µM | 0.54% of 310,000 active;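 active = fluorescence ratio B-score at least 3 SD of library B-scores, with initial fluorescence B-score within 3 of them, cut at about 5.3 in these data; same plate scores as AID 2156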;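 also: B-score of peak minus minimum over baseline fluorescence ratio after K+ and Tl+ stimulus; positive B-score means potentiation of KCNQ2 with more thallium influx and brighter signal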
Numbers stand for hits. Compounds with a hit are over-represented: about 1.6% of the library has one in this group of screens.

Screening COc1cccc(C2=NOC(C(=O)Nc3cc(C)on3)C2)c1 (configuration not stated) returned KCNQ2 block inactive and KCNQ2 enhance inactive.
For CC(C)(C)c1ccc(OCC(=O)N/N=C/c2ccc(N3CCOCC3)cc2)cc1 the results were KCNQ2 block inactive and KCNQ2 enhance inactive.
For O=C1C(=O)N(CCCO)C(c2ccc(Br)cc2)/C1=C(\O)c1ccc(Br)cc1 (configuration not stated) the results were KCNQ2 block inactive.
Screening COc1cccc(SCc2noc(C(=O)NC(C)C)c2C(=O)NC(C)C)c1 returned KCNQ2 block inactive.
`COC(=O)CC1C(=O)NCCN1C(=S)Nc1ccc(F)cc1` (configuration not stated) gave KCNQ2 block inactive and KCNQ2 enhance inactive.
For O=C(NCc1ncc(C(F)(F)F)cc1Cl)Nc1ccccc1 the results were KCNQ2 block inactive and KCNQ2 enhance inactive.
CCOC(=O)c1cccc(NC(=O)CSc2nnc(COc3ccccc3)n2CC)c1 was read as KCNQ2 block inactive.
`COc1ccccc1N(CC1CO1)S(=O)(=O)c1ccc(C)cc1` (configuration not stated) gave KCNQ2 block inactive.
Screening CC(=O)NNC(=S)NC(=O)C(c1ccccc1)c1ccccc1 returned KCNQ2 block inactive.
COC(=O)CC1C(=O)NCCN1C(=O)c1ccc(Cl)cc1 (configuration not stated) was read as KCNQ2 block inactive and KCNQ2 enhance inactive.
For Cc1ccc(C(=O)Nc2ccnc(-c3cccnc3)n2)cc1 the results were KCNQ2 block inactive and KCNQ2 enhance inactive.
CCn1cc(CCCC(=O)NCc2cccc(OC)c2)c2ccccc21 was read as KCNQ2 block inactive.
For CCOc1ccc(OCC(O)CN2CCc3ccccc3C2)cc1 (configuration not stated) the results were KCNQ2 block inactive.
For CC(C)OC(=O)c1ccc(NC(=S)NC(=O)c2cncc(Br)c2)cc1 the results were KCNQ2 block inactive and KCNQ2 enhance inactive.
CC(=O)OCC(CCn1cnc2cnc(N)nc21)COC(C)=O was read as KCNQ2 block inactive.
For O=C(Cn1cnc(S(=O)(=O)N2CCOCC2)c1)Nc1ccc(OC(F)(F)F)cc1 the results were KCNQ2 block inactive.
Screening S=c1nc(-c2ccccc2)[nH]n1-c1ccccc1 returned KCNQ2 block inactive and KCNQ2 enhance 18.
CCN(CC)S(=O)(=O)c1ccc(N2CCCCC2)c(C(=O)Nc2ccccc2N2CCOCC2)c1 was read as KCNQ2 block -8 and KCNQ2 enhance inactive.
Screening COc1ccc(-c2cnc(SCC(=O)Nc3nc(C(C)(C)C)cs3)n2Cc2ccco2)cc1 returned KCNQ2 block -8.3 and KCNQ2 enhance inactive.
For CC1CCN(c2ccccc2NC(=O)c2cc([N+](=O)[O-])ccc2N2CCOCC2)CC1 the results were KCNQ2 block -5.7 and KCNQ2 enhance inactive.
Screening CCc1nc2ccccc2n1CCc1ccccc1 returned KCNQ2 block inactive.
Screening CCN(C(=O)c1cc2c(=O)[nH]c3ccc(C)cc3c2s1)c1ccccc1F returned KCNQ2 block inactive and KCNQ2 enhance 13.
COc1cc(OC)c(OC)cc1/C=C1\Oc2cc(OCC(=O)N3Cc4ccccc4C[C@H]3C(=O)O)ccc2C1=O was read as KCNQ2 block inactive.
CC(=O)Nc1ccc(S(=O)(=O)Nc2cccc(NC(=O)c3ccco3)c2)cc1 was read as KCNQ2 block inactive and KCNQ2 enhance inactive.
Screening C/C(=N/NC(=O)c1ccc(Br)o1)c1cccc(NC(=O)c2ccc(F)cc2)c1 returned KCNQ2 block inactive.
Screening Cc1nn(C(=O)CNC(=O)c2ccccc2)c(C)c1C returned KCNQ2 block inactive and KCNQ2 enhance 8.9.
Screening c1ccc(CC2CCN(C3=Nc4cccc5cccc3c45)CC2)cc1 returned KCNQ2 block -6 and KCNQ2 enhance inactive.
For CCOc1ccc2[nH]c(=O)c(C(c3nnnn3Cc3ccco3)N3CCCC(C)C3)cc2c1 (configuration not stated) the results were KCNQ2 block -6.5 and KCNQ2 enhance inactive.
Screening CCC(CO)n1c(SCc2cc(=O)oc3cc(C)ccc23)nc2ccccc2c1=O (configuration not stated) returned KCNQ2 block -7.7 and KCNQ2 enhance inactive.
COc1ccc(C(=O)N2CCOC2CNC(=O)C(=O)NCCc2ccccc2OC)cc1 (configuration not stated) was read as KCNQ2 block inactive.
Screening OCCC1CN(CC2CCCCC2)CCN1C1CCCC1 (configuration not stated) returned KCNQ2 block inactive and KCNQ2 enhance inactive.
For COCCn1c(SCc2nnc(-c3ccccc3)o2)nc2sc3c(c2c1=O)CCC3 the results were KCNQ2 block -6.63 and KCNQ2 enhance inactive.
For O=C(Nc1ccccc1N1CCCCC1)c1ncoc1-c1cccc(F)c1 the results were KCNQ2 block -5.8 and KCNQ2 enhance inactive.
For Cc1ccc(S(=O)(=O)CCC(=O)NCc2ccccc2F)cc1 the results were KCNQ2 block inactive and KCNQ2 enhance inactive.
For O=C(c1cc(-c2ccccc2)nc2ccccc12)N1CCCc2ccccc21 the results were KCNQ2 block inactive.
For CC(O)(C#CCN1CCCCC1)c1ccccc1 (configuration not stated) the results were KCNQ2 block inactive and KCNQ2 enhance inactive.
Screening Cn1c(SCc2ccccc2Cl)nc2ccccc21 returned KCNQ2 block inactive.
For CC(Oc1ccc(Cl)cc1Cl)C(=O)NC(=S)N1CCc2ccccc21 (configuration not stated) the results were KCNQ2 block inactive and KCNQ2 enhance 9.3.
`CCOC(=O)N1CCN(S(=O)(=O)/C=C/c2ccccc2)CC1` gave KCNQ2 block inactive and KCNQ2 enhance inactive.
For Cc1cccc(CS(=O)(=O)c2ncc(Cl)c(C(=O)NCc3ccccc3)n2)c1 the results were KCNQ2 block inactive.
Screening COc1ccc(CC(=O)N(Cc2ccccc2)c2ccc(C)cc2)cc1OC returned KCNQ2 block inactive.
For CC(OC(=O)c1cc(=O)[nH]c2ccccc12)C(=O)NC1CCCCC1C (configuration not stated) the results were KCNQ2 block inactive.
For CCC(C)(CCNC(=O)Cc1ccccc1)c1ccccc1OC (configuration not stated) the results were KCNQ2 block inactive.
`CC(C)c1nnc(NC(=O)CCC2CCCCC2)s1` gave KCNQ2 block inactive and KCNQ2 enhance inactive.
CCOc1cc(C(=O)CSc2nnc(CNc3ccc(Cl)cc3)o2)ccc1NC(=O)CC was read as KCNQ2 block inactive and KCNQ2 enhance 6.2.
Cc1ccc(OCCCCN(C)Cc2ccccc2)c(Br)c1 was read as KCNQ2 block inactive.
For COc1cccc(N2CCN(c3ncnc4c3[nH]c3ccccc34)CC2C)c1 (configuration not stated) the results were KCNQ2 block -11.1 and KCNQ2 enhance inactive.
CC(OC(=O)c1cccc(S(=O)(=O)N(C)C)c1)C(=O)NCc1ccc2c(c1)OCO2 (configuration not stated) was read as KCNQ2 block inactive and KCNQ2 enhance inactive.
`Cn1nc(C(F)(F)F)c(/C=N/OC(=O)c2ccccc2)c1Sc1ccc(Cl)cc1` gave KCNQ2 block -5.7 and KCNQ2 enhance inactive.
For CCSc1nnc(NC(=O)CCNS(=O)(=O)c2ccccc2F)s1 the results were KCNQ2 block inactive and KCNQ2 enhance inactive.

Screening data from PubChem BioAssay.
